PubChem BioAssay (NCATS)
Inconclusive results are not listed. A call without a number means that no potency is given here. Calls of active or inactive are those of the source. Calls come from the whole dose curve; as a rule, active = well fitted cell-killing curve with a large enough effect; inconclusive = small, poorly fitted or top-dose-only effect, or effect the other way; inactive = no such curve, though single readings can be large or run the other way.

test: Quantitative High-Throughput drug screen in 47 multiple myeloma cell lines against the NCATS MIPE library collection: FR4_PLB cell viability assay (AID 1918924; note: nearly all actives have a fitted effect of over 35% in size); settings: FR4_PLB myeloma cells viability, CellTiter-Glo ATP, 48 h; series mostly up to 45.8 µM
Excerpt: PI: Beverly A. Mock Ph.D.
Laboratory of Cancer Biology and Genetics,
Center for Cancer Research, National Cancer Institute,
National Institute of Health, Bethesda, Maryland
Drug resistance and disease progression are common in multiple myeloma (MM) patients, underscoring the need for new therapeutic combinations. […] We hypothesized that effective combinations would reduce MYC expression and enhance p16 activity. […] These preclinical data identify potentially useful drug combinations for evaluation in drug-resistant MM and reveal potential mechanisms of combined drug sensitivity.
Described herein is the primary MIPE qHTS used to cherrypick compounds. Validated compounds were then further tested for potential synergistic activiy.
[1] Peat TJ, Gaikwad SM, Dubois W, Gyabaah-Kessie N, Zhang S, Gorjifard S, Phyo Z, Andres M, Hughitt VK, Simpson RM, Miller MA, Girvin AT, Taylor A, Williams D, D'Antonio N, Zhang Y, Rajagopalan A, Flietner E, Wilson K, Zhang X, Shinn P, Klumpp-Thomas C, McKnight C, Itkin Z, Chen L, Kazandijian D, Zhang J, Michalowski AM, Simmons JK, Keats J, Thomas CJ, Mock BA. Drug combinations identified by high-throughput screening promote cell cycle transition and upregulate Smad pathways in myeloma. Cancer Lett. 2023 Aug 1;568:216284. doi: 10.1016/j.canlet.2023.216284. Epub 2023 Jun 24. PMID: 37356470; PMCID: PMC10408729.
SEQUENCE No. (e.g., 1, 2, 3, etc.); […] (e.g., Cells, Incubation, Reagent, etc.); VALUE and DESCRIPTION.
1; Cells; 5 uL; white, solid bottom 1536-well Greiner assay plate.
2; Compounds; 23 nL; Kalypsis pin tool (Wako USA) equipped with a 1536-well pin head to transfer to the assay plates.
3; Incubation; 48 hours; 37C incubation.
4; Reagent;5uL; CellTiter Glo (Promega).
5; Detector; 425V; Luminescence; Viewlux PerkinElmer.
NOTES (numbers refer to Sequence numbers above)
1. The cell-based screening methods employed in this study were like those previously published. Briefly, the corresponding myeloma cell lines were screened in 1,536-well plates with 500 cells, 5-uL per well for inhibition of cell viability (assessed by measuring ATP levels with CellTiterGlo).
2. NCATS MIPE 4.0 library of approved and investigational drugs were added using the Kalypsis pin tool. Wells treated with DMSO only for 100% viability and media only wells for 0% viability were used as controls.
3. The assay plates were covered and incubated for 48 hours in a 37C, 5% CO2 incubator with controlled humidity.
4. After 48 hours, CellTilter-GloTM luminescent substrate mix (Promega) reagent was added to the assay plate and plates we incubated for 5 min at room temperature.
5. Signal was measured as median relative luminescence units on a ViewLux (PerkinElmer) multiplate reader.
[1] Heske CM, Davis MI, Baumgart JT, Wilson K, Gormally MV, Chen L, Zhang X, Ceribelli M, Duveau DY, Guha R, Ferrer M, Arnaldez FI, Ji J, Tran HL, Zhang Y, Mendoza A, Helman LJ, Thomas CJ. Matrix Screen Identifies Synergistic Combination of PARP Inhibitors and Nicotinamide Phosphoribosyltransferase (NAMPT) Inhibitors in Ewing Sarcoma. Clin Cancer Res. 2017 Dec 1;23(23):7301-7311. doi: 10.1158/1078-0432.CCR-17-1121. Epub 2017 Sep 12. PMID: 28899971; PMCID: PMC6636827.
Potency is the fitted concentration of half-maximal effect.

Row | SMILES | Potency
1 | C[C@](N)(Cc1ccc(O)c(O)c1)C(=O)O | inactive
2 | CC(C(=O)O)c1cccc(C(=O)c2ccccc2)c1 (stereo not given) | inactive
3 | Clc1ccc2nsnc2c1NC1=NCCN1 | inactive
4 | Cn1cnc2c1c(=O)[nH]c(=O)n2C | 26.4 µM (active)
5 | Cn1ccc2cc3c(cc21)CCN3C(=O)Nc1cccnc1 | inactive
6 | CC(C)C(=O)Nc1ccc([N+](=O)[O-])c(C(F)(F)F)c1 | inactive
7 | CN(C)CCCN1c2ccccc2CCc2ccc(Cl)cc21 | 1.18 µM (active)
8 | CC(CCc1ccc(O)cc1)NCCc1ccc(O)c(O)c1 (stereo not given) | 23.5 µM (active)
9 | COc1ccc2c(c1)c(CC(=O)O)c(C)n2C(=O)c1ccc(Cl)cc1 | inactive
10 | CN1CCN(C2=Nc3cc(Cl)ccc3Nc3ccccc32)CC1 | inactive
11 | Nc1ccn([C@H]2CC[C@@H](CO)O2)c(=O)n1 | inactive
12 | CN1CCN(CCCN2c3ccccc3Sc3ccc(Cl)cc32)CC1 | 23.5 µM (active)
13 | Cc1cc(C(C)(C)C)c(O)c(C)c1CC1=NCCN1 | inactive
14 | OCCN1CCN(CCCN2c3ccccc3Sc3ccc(C(F)(F)F)cc32)CC1 | 23.5 µM (active)
15 | CCCCc1oc2ccccc2c1C(=O)c1cc(I)c(OCCN(CC)CC)c(I)c1 | 26.4 µM (active)
16 | Cc1ccc(C(=O)Nc2ccc(S(=O)(=O)O)c3cc(S(=O)(=O)O)cc(S(=O)(=O)O)c23)cc1NC(=O)c1cccc(NC(=O)Nc2cccc(C(=O)Nc3cc(C(=O)Nc4ccc(S(=O)(=O)O)c5cc(S(=O)(=O)O)cc(S(=O)(=O)O)c45)ccc3C)c2)c1 | inactive
17 | Cc1ccc(-c2cc(C(F)(F)F)nn2-c2ccc(S(N)(=O)=O)cc2)cc1 | inactive
18 | O=C1c2c(O)ccc(O)c2C(=O)c2c(NCCNCCO)ccc(NCCNCCO)c21 | 1.66 µM (active)
19 | C[C@@H]1CC(=O)NN=C1c1ccc(NN=C(C#N)C#N)cc1 | 23.5 µM (active)
20 | CC(=O)OCC(CCn1cnc2cnc(N)nc21)COC(C)=O | inactive

Row | SMILES | Potency
21 | CC(C)(C)C(=O)Oc1ccc(S(=O)(=O)Nc2ccccc2C(=O)NCC(=O)O)cc1 | inactive
22 | CCOC(=O)C(C)(C)Oc1ccc(Cl)cc1 | inactive
23 | CC(C)NCC(O)COc1ccc(CCOCC2CC2)cc1 (stereo not given) | inactive
24 | CN1C2CCC1CC(OC(=O)C(CO)c1ccccc1)C2 (stereo not given) | inactive
25 | CN1CCC(=C2c3ccccc3CC(=O)c3sccc32)CC1 | inactive
26 | NC(=O)NO | 3.32 µM (active)
27 | O=C(c1ccc(OCCN2CCCCC2)cc1)c1c(-c2ccc(O)cc2)sc2cc(O)ccc12 | 26.4 µM (active)
28 | CC1(C)O[C@H]2CC(=O)OC[C@]23[C@H]2CC[C@@]4(C)[C@H](c5ccoc5)OC(=O)[C@H]5O[C@]54[C@]2(C)C(=O)C[C@@H]13 | inactive
29 | CN(C)c1nc(N(C)C)nc(N(C)C)n1 | inactive
30 | COc1ccccc1N1CCN(CC(O)COc2cccc3ccccc23)CC1 (stereo not given) | inactive
31 | COc1nc(C)nc(Cl)c1NC1=NCCN1 | inactive
32 | Cn1c(=O)c2[nH]cnc2n(C)c1=O | inactive
33 | CN(C)C(=N)N=C(N)N | inactive
34 | NC(=O)OCC(COC(N)=O)c1ccccc1 | inactive
35 | CCOC(=O)Nc1ccc(NCc2ccc(F)cc2)nc1N | inactive
36 | NCCc1cnc[nH]1 | inactive
37 | Clc1ccc2c(c1)C(N1CCNCC1)=Nc1ccccc1O2 | inactive
38 | Nc1nc2c(ncn2COC(CO)CO)c(=O)[nH]1 | 26.4 µM (active)
39 | CNCCCC12CCC(c3ccccc31)c1ccccc12 | 20.9 µM (active)
40 | CN(C)CCOC(c1ccccc1)c1ccccc1 | inactive
